# Assay results from PubChem BioAssay (NCI).
# About 83,000 compounds went through this panel and 20% of them were active in at least one assay; those are over-represented in the sample as a whole.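 Testing used 96-well plates and a 48-hour single-concentration exposure. Example: -40 means 40% of the starting cells died.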 The source made the active and inactive calls. The calls were made as follows: active = growth percent below 10; inactive = the rest.
# Tested on: MDA-MB-468 breast
# Assay: NCI-60 one-dose screen, 48 h (100 = growth as untreated, 0 = no growth, -100 = all killed)
# Details: 10 µM unless noted
row,SMILES,growth
1,CCOc1ccc2nc(-c3cccc(OCC(=O)NC(C)C)c3)nc(Nc3ccc(-c4cn[nH]c4)cc3)c2c1,21% (inactive)
2,O=C1c2cc3c(cc2-c2c1c1ccc(F)cc1c(=O)n2C[C@H](O)[C@@H](O)[C@H](O)CO)OCO3,-45.2% (active)
3,CC(=O)Nc1cscc1NC(C)=O,95.1% (inactive)
4,CC1C(/C=N/NC(N)=S)C(C#N)(C#N)C1(C#N)C#N (configuration not stated),113% (inactive)
5,COc1ccc(C2C(C#N)=C(/N=C/c3ccc(Cl)cc3)Oc3c2sc2c(C)cccc32)cc1 (configuration not stated),21.4% (inactive)
6,COc1cc(-c2c3c(cn2S(=O)(=O)c2ccccc2)-c2nc(N)sc2CC3)cc(OC)c1OC,23.4% (inactive)
7,C[C@]12CC[C@@H]3c4ccc(OS(=O)(=O)O)cc4CC[C@H]3[C@@H]1CC[C@@H]2NS(=O)(=O)c1ccc(-c2ccccc2)cc1,76.8% (inactive)
8,COc1cc(/C=C/C(=O)c2ccc(Nc3nc(NCCO)nc(N4CCOCC4)n3)cc2)cc(OC)c1OC,2.9% (active)
9,O=C(NCN1C(=O)c2cccc3cccc(c23)C1=O)N1CCC(Cc2ccccc2)CC1,101% (inactive)
10,NC1CC2(CCN(c3cnc(C(=O)Nc4cc(F)cc5cccnc45)cn3)CC2)C1,50.6% (inactive)
11,CC(C)(C)CC(C)(C)n1nnnc1C(NC12CC3CC(CC(C3)C1)C2)c1ccccc1 (configuration not stated),65.7% (inactive)
12,C=C1C(=O)O[C@H]2[C@H]1CC/C(COC(=O)CSCC(=O)OC/C1=C/CC[C@@]3(C)O[C@H]3[C@H]3OC(=O)C(=C)[C@@H]3CC1)=C\CC[C@@]1(C)O[C@@H]21,-1.97% (active)
